# Hits are enriched below; roughly 3.1% of the tested compounds scored in any of these assays.
# FAS TE block: FAS thioesterase domain inhibitors, primary screen, biochemical, fluorescence intensity, uHTS; recombinant FAS-TE, OMFH fluorogenic substrate, fluorescence endpoint; inhibition, % at 15 µM; Fatty acid synthase (Homo sapiens), P49327; hit rate 0.67% among 360,000; AID 602261, 2012;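 active = compounds whose normalised, plate-corrected inhibition of enzyme fluorescence in the single-dose primary screen is 50% or more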;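 also: 0% = DMSO with enzyme and 100% = substrate without enzyme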
# Calb FLC: C. albicans growth inhibition with fluconazole, primary screen, CaCi-2 strain, Alamar Blue fluorescence. C. albicans CaCi-2 (fluconazole-resistant clinical isolate) + fluconazole, 48 h. AID 1979, 2009. growth inhibition, % (test concentration not listed). hit rate 0.57% among 300,000;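 active = growth inhibition above about 58% in most replicates, limit read from the data, passing the limit was not always enough; inconclusive = exactly half the replicates above a set limit; inactive = most replicates below a set limit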;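 also: all wells also contain fluconazole at 8 µg/ml as a sub-toxic cotreatment; 0% = median of DMSO wells and 100% = median of geldanamycin control wells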
# SUMO Mot1 rescue: yeast Mot1-301 growth rescue at high temperature, primary screen, SUMOylation pathway inhibitor project, S. cerevisiae, ATP luminescence, 38.5C | S. cerevisiae Mot1-301 growth rescue; percent above DMSO median, 100 means doubled | growth rescue, % at 18.8 µM | hit rate 1% among 320,000;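 active = every valid replicate shows activation above 250% relative to neutral control wells; inactive = the rest, any valid replicate at or below 250%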;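 also: OY570 slx delta 5 strain wells were the positive control but not used for scaling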
# ATG4B inhibitor: ATG4B protease inhibitors, primary screen, biochemical, fluorescence, uHTS; Cysteine protease ATG4B (Homo sapiens), Q9Y4P1; ATG4B cleavage of LC3-PLA2, NBD-HPC fluorescence, 1 h; inhibition, % at 8.33 µM; hit rate 0.51% among 340,000; AID 504462, 2011; in the data active = inhibition above about 40%
# NadD inh: inhibitors of S. aureus NadD, primary screen, biochemical, colorimetric, uHTS; purified NadD enzyme, colorimetric absorbance read-out; inhibition, % at 20 µM; hit rate 0.78% among 360,000; in the data active = inhibition above about 26%
# An asterisk follows results filed as active; ? = inconclusive; nt = not tested or not shown.
SMILES,FAS TE block,Calb FLC,SUMO Mot1 rescue,ATG4B inhibitor,NadD inh
CC1(C(=O)NCc2cccs2)Cc2c(-c3ccccc3)ccnc2O1 (configuration not stated),4,nt,nt,nt,-3
Cc1ccc(N2C(=O)CC(Sc3cccs3)C2=O)cc1 (configuration not stated),-2,-26,320*,-4,-1
N#Cc1c(Sc2ncc(C(F)(F)F)cc2Cl)nsc1C/C=N\OCc1ccccc1Br,18,0,nt,2,46*
CCC(C)(C)NC(=O)C(c1ccccc1Cl)N(C(=O)CCC(=O)Nc1cc(C)on1)c1ccc(NC(C)=O)cc1 (configuration not stated),-23,-5,-4,-7,1
Cc1cccc(OCc2n(CC(=O)OC3CC(C)CCC3C(C)C)c3ccccc3[n+]2C)c1 (configuration not stated),-18,102*,-26,13,16
COc1cc(N=Nc2ccc(Br)cc2)cc(C=O)c1O,6,nt,nt,nt,8
COC(=O)c1ccc(N2C(=O)CC(N(C)CCc3ccc(OC)c(OC)c3)C2=O)cc1 (configuration not stated),-4,-4,303*,-4,-5
O=S(=O)(NCCN1CCOCC1)c1ccc(Cl)s1,-6,90*,138,2,-2
Cc1nn(CC(=O)N(C)Cc2ccccc2)c(=O)c2cccn12,-4,-4,-14,4,1
CCOC(=O)C1CCCN(c2cc(C)nc3cc(-c4ccc(F)cc4)nn23)C1 (configuration not stated),36,104*,470,-19,3
COc1ccc(CCn2c(C)cc(C(=O)COC(=O)c3ccc(NC(=O)CC#N)cc3)c2C)cc1,14,30,-14,-16,40*
NC(=O)COC(=O)c1sc2ccccc2c1Cl,-4,-5,545*,3,13
O=C(CSc1ccc([N+](=O)[O-])cc1)Nc1ccccc1N1CCOCC1,32,nt,3,-2,6
COc1ccc(N2CCN(S(=O)(=O)Cc3ccccc3)CC2)cc1,-3,-2,5,-8,8
Cc1cc(C(=O)NNC(=S)NC(C)c2ccccc2)c2ccccc2n1 (configuration not stated),-2,104*,nt,-14,9
CSc1cccc(CNC(=O)C2CCC(=O)N(CCc3ccccc3)C2)c1 (configuration not stated),-4,nt,nt,nt,2
Cc1cc(C)nc(NC(=NCCc2c[nH]c3ccccc23)NC(=O)c2ccco2)n1,21,-5,-5,-22,26
O=c1[nH]c(C2CCN(S(=O)(=O)c3ccccc3)CC2)nc2c1nnn2Cc1c(F)cccc1Cl,16,17,105,-1,25
O=C(N/N=C/c1ccc([N+](=O)[O-])o1)c1cc(-c2ccncc2)nc2ccccc12,11,26,13,-7,17
CCC(=O)c1ccc(N2CCN(C(=O)c3cc([N+](=O)[O-])ccc3N3CCN(C)CC3)CC2)c(F)c1,70*,-26,55,-1,-5
O=C(COc1ccccc1)Nc1cccc(-c2nc3cc4ccccc4cc3[nH]2)c1,20,109*,88,-2,21
COC(=O)c1ccc(C)c(NC(=O)CCCN2C(=O)CN(C)C2=O)c1,-7,nt,7,-8,5
CN1CCN(CCCNC(=O)Cn2nc(-c3ccccc3)ccc2=O)CC1,-8,8,11,-15,-2
N=C1/C(=C\c2ccc(-c3cccc(C(=O)O)c3)o2)C(=O)N=C2SC=C(c3ccccc3)N12,9,-7,16,20,49*
CCOC(=O)[C@H]1[C@H]2COc3ccc(OC)cc3[C@@H]2N2C(=O)c3cc(C)ccc3NC(=O)[C@@]12C,0,nt,-3,-3,-3
SMILES,FAS TE block,Calb FLC,SUMO Mot1 rescue,ATG4B inhibitor,NadD inh
Cc1ccc(C(=O)c2coc3c2C(=O)C(=O)c2ccccc2-3)cc1,4,80*,3,-7,-2
Nc1ccc(C(=O)N/N=C\c2ccc(OC(=O)c3ccccc3Cl)cc2)cc1,-4,79*,-12,0,-2
Cc1ccc(C(=O)NCCCNC(=O)COc2ccc(C)c(C)c2)cn1,-4,4,289*,0,-1
Cc1ccc(C(=O)O)cc1NC(=S)NCCc1ccccc1,-5,-4,-7,-7,-1
CCOC(=O)c1sc2nc3c(SCCC(=O)O)cc(C(=O)c4cc(OC)ccc4O)cn3c(=O)c2c1C,-5,12,nt,2,43*
Cc1ccc(OCc2ccc(C(=O)NN)o2)c([N+](=O)[O-])c1,-5,4,6,-4,10
O=C(NC(=S)Nc1ccc(S(=O)(=O)N2CCCCC2)cc1)c1cccs1,26,-7,334*,17,0
COCCSc1nnc(NC(=O)C2CC(=O)N(c3ccc(C)cc3)C2)s1 (configuration not stated),-4,99*,-22,-9,1
COc1ccc(C)cc1Nc1n[n+](-c2ccccc2)c(-c2ccc(OC)c(OC)c2OC)s1,-146,92*,-6,12,9
COc1cccc(C(=O)OCCN2CCOCC2)c1,9,2,-7,0,-2
CC(C)CN(C(=O)COC(=O)CNC(=O)c1ccccc1F)c1c(N)n(Cc2ccccc2)c(=O)[nH]c1=O,-7,-2,-2,13,3
O=[N+]([O-])c1c(C(Cl)Cl)nn(-c2ccc(Cl)cc2)c1N1CCCCC1,23,81*,99,4,3
CN1CCN(C(c2ccc(Br)cc2)c2cc(Cl)c3cccnc3c2O)CC1 (configuration not stated),0,90*,268,12,25
CCN(c1ccccc1)S(=O)(=O)c1ccc(Cl)c(NC(=O)CN(C)C2CCN(C)CC2)c1,-30,78*,31,3,2
CC1CC(C)CN(S(=O)(=O)c2ccc3c(c2)oc(=O)n3CC(=O)N(C)Cc2ccccc2)C1 (configuration not stated),11,6,333*,-3,0
COCCSc1nnc(NC(=O)CCS(=O)(=O)c2ccccc2)s1,-1,88*,-8,-1,-2
COc1ccc(S(=O)(=O)N2CCN(C)CC2)cc1NC(=O)c1ccccc1,0,-9,-4,-3,5
CSc1nnc(-c2ccc(S(=O)(=O)N3CCOCC3)cc2)n1CC1CCCO1 (configuration not stated),-9,-12,333*,3,8
Oc1ccc(-c2nc3ccc4ccccc4c3c3c2CCC3)cc1O,-4,11,50,-18,39*
Cc1cc(Cl)ccc1OCc1cn2cccnc2n1,0,61*,-4,-3,0
CC(=O)c1nn(-c2cccc(Br)c2)cc1C(=O)c1ccc(C)cc1,-3,95*,4,-3,-6
Cc1nn(-c2ccccc2)c(N2CCCC2)c1/C=N/NC(=O)c1cc(-c2ccccc2)nc2ccccc12,43,2,20,10,27
